Results taken from ChEMBL document CHEMBL1961873, “Compounds: GSK PKIS; Assays: Nanosyn kinase panel” (2012).

What was measured:
[1] = test system: Tyrosine-protein kinase ABL1 (Homo sapiens), P00519 [T315I]; conditions: at 1 µM
[2] = test system: Tyrosine-protein kinase ABL1 (Homo sapiens), P00519 [Y253F]; conditions: at 0.1 µM
[3] = test system: Tyrosine-protein kinase ABL1 (Homo sapiens), P00519 [Y253F]; conditions: at 1 µM
[4] = target: Tyrosine-protein kinase ABL1 (Homo sapiens) (UniProt P00519); conditions: at 0.1 µM
[5] = target: Tyrosine-protein kinase ABL1 (Homo sapiens) (UniProt P00519); conditions: at 1 µM
[6] = target: ALK tyrosine kinase receptor (Homo sapiens) (UniProt Q9UM73); conditions: at 0.1 µM
[7] = target: ALK tyrosine kinase receptor (Homo sapiens) (UniProt Q9UM73); conditions: at 1 µM
[8] = target: Tyrosine-protein kinase ABL2 (Homo sapiens) (UniProt P42684); conditions: at 0.1 µM
Sequence of Tyrosine-protein kinase ABL2 (Homo sapiens) (P42684 whole entry): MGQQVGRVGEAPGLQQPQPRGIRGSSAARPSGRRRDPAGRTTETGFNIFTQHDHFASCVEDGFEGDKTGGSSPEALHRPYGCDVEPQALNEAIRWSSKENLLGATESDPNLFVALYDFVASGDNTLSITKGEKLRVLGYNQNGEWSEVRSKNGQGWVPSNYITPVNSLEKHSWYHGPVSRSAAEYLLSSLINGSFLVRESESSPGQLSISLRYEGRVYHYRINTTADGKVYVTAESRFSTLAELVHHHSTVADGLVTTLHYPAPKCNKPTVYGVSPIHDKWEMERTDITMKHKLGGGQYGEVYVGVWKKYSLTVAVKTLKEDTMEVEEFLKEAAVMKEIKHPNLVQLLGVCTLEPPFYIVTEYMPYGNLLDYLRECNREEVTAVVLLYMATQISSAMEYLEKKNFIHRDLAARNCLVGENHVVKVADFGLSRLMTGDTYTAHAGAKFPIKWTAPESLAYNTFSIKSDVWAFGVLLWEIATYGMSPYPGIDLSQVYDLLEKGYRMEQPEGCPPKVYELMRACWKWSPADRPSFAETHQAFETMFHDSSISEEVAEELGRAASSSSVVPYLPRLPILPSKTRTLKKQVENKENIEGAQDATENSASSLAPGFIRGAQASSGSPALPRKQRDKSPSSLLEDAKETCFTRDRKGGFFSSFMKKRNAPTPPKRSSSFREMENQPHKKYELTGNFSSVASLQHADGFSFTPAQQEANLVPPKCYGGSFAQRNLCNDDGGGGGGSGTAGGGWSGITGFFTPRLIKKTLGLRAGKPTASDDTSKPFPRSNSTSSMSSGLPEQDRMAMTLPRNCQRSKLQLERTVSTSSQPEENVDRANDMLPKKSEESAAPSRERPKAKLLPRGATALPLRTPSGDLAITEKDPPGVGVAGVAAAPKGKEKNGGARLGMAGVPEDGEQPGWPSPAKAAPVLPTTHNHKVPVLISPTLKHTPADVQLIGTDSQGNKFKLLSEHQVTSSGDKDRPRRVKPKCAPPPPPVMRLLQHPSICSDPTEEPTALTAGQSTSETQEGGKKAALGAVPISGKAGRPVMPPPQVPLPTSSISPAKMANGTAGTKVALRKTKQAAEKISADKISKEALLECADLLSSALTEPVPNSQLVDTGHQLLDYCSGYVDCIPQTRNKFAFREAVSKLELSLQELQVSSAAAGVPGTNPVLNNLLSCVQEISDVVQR

[9] = target: Tyrosine-protein kinase ABL2 (Homo sapiens) (UniProt P42684); conditions: at 1 µM
[10] = target: Tyrosine-protein kinase receptor UFO (Homo sapiens) (UniProt P30530); conditions: at 0.1 µM
Sequence of Tyrosine-protein kinase receptor UFO (Homo sapiens) (P30530 whole entry): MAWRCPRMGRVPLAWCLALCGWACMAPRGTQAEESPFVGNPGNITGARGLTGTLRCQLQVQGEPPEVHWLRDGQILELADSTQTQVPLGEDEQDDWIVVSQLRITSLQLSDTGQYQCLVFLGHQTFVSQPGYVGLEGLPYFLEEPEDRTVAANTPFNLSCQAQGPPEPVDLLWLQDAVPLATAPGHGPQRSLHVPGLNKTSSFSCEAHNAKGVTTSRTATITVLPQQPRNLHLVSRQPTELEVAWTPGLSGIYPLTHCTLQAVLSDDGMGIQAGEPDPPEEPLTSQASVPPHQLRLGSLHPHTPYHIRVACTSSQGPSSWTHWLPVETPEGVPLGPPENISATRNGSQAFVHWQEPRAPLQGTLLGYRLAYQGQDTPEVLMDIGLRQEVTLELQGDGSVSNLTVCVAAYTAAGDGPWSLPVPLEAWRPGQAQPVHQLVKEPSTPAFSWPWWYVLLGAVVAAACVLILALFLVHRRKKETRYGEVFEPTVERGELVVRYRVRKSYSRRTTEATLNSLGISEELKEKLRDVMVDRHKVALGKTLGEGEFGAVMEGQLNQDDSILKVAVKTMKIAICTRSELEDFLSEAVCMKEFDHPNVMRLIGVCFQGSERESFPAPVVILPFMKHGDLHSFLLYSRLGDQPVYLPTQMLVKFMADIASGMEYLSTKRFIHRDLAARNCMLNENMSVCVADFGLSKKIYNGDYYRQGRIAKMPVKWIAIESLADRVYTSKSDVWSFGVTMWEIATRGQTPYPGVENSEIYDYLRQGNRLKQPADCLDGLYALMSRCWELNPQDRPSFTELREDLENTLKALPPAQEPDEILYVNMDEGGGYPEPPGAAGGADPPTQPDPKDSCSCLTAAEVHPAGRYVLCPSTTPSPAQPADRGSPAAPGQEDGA

[11] = target: Tyrosine-protein kinase receptor UFO (Homo sapiens) (UniProt P30530); conditions: at 1 µM
[12] = target: Tyrosine-protein kinase Blk (Homo sapiens) (UniProt P51451); conditions: at 0.1 µM
Sequence of Tyrosine-protein kinase Blk (Homo sapiens) (P51451 2-505 limits assumed): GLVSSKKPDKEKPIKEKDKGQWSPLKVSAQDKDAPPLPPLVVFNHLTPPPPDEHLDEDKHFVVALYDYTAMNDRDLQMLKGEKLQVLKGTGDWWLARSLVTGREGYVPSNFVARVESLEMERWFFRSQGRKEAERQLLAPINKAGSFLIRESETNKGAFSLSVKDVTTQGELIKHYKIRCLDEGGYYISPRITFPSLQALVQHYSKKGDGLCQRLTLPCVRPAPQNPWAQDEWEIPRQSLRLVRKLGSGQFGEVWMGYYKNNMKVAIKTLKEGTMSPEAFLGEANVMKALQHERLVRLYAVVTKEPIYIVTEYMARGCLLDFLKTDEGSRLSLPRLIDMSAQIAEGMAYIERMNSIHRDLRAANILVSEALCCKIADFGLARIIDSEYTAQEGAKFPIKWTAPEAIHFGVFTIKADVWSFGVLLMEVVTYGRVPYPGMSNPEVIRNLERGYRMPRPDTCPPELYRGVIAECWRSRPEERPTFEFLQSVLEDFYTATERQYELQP

[13] = target: Tyrosine-protein kinase Blk (Homo sapiens) (UniProt P51451); conditions: at 1 µM
[14] = target: T1, Cytoplasmic tyrosine-protein kinase BMX (Homo sapiens) (UniProt P51813); conditions: at 0.1 µM
T1 sequence (whole entry): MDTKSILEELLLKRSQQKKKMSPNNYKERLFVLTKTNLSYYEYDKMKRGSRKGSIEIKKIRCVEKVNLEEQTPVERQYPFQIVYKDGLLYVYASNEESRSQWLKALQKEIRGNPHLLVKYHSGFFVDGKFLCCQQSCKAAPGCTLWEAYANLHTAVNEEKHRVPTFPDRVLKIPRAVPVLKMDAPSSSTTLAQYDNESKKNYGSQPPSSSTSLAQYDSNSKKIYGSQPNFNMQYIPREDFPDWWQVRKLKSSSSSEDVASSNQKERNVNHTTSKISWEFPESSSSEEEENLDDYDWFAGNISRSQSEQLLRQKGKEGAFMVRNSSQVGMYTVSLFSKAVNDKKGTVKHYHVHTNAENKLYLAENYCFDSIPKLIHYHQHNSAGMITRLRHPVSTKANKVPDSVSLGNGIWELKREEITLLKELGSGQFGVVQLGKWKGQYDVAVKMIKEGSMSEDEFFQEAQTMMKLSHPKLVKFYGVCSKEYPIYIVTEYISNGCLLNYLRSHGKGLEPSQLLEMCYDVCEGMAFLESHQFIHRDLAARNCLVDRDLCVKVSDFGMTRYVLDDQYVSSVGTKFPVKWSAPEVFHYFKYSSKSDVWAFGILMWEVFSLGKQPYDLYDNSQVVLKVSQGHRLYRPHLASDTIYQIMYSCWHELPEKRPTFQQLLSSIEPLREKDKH

[15] = target: T1, Cytoplasmic tyrosine-protein kinase BMX (Homo sapiens); conditions: at 1 µM
[16] = target: Protein-tyrosine kinase 6 (Homo sapiens) (UniProt Q13882); conditions: at 0.1 µM
Sequence of Protein-tyrosine kinase 6 (Homo sapiens) (Q13882 whole entry, looked up): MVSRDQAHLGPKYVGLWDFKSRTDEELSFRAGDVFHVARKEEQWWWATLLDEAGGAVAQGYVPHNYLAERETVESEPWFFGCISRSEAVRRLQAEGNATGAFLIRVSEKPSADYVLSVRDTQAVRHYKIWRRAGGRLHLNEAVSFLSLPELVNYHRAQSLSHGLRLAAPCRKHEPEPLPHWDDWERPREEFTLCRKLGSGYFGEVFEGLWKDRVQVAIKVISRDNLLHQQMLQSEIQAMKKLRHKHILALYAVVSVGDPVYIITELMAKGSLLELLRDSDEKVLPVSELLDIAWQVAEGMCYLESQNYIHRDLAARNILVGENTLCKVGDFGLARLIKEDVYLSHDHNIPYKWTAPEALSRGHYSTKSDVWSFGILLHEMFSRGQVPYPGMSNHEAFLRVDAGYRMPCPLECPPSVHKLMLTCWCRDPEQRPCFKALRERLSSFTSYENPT

[17] = target: Protein-tyrosine kinase 6 (Homo sapiens) (UniProt Q13882); conditions: at 1 µM
[18] = target: Tyrosine-protein kinase BTK (Homo sapiens) (UniProt Q06187); conditions: at 0.1 µM
Sequence of Tyrosine-protein kinase BTK (Homo sapiens) (Q06187 whole entry): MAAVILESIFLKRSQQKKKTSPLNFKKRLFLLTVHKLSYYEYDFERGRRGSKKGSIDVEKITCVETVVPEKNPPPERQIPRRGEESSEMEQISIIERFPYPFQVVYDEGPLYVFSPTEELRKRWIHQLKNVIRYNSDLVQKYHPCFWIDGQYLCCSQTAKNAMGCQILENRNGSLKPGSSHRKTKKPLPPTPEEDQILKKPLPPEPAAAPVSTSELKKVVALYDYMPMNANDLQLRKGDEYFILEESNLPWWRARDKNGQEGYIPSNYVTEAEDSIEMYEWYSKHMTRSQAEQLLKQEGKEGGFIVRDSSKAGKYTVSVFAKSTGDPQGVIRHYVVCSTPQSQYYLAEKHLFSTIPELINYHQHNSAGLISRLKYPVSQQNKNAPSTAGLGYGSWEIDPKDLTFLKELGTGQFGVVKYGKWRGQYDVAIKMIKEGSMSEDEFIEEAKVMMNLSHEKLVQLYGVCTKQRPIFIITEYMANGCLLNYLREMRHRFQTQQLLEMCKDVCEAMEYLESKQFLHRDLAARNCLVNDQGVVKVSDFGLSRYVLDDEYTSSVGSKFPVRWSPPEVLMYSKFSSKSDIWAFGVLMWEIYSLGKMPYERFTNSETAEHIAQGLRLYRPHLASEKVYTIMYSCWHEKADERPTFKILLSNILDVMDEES

[19] = target: Tyrosine-protein kinase BTK (Homo sapiens) (UniProt Q06187); conditions: at 1 µM
[20] = target: Tyrosine-protein kinase CSK (Homo sapiens) (UniProt P41240); conditions: at 0.1 µM;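 also: value given is the averaged percent inhibition of CSK kinase activity, from the GSK PKIS kinase inhibitor set screening panel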
Sequence of Tyrosine-protein kinase CSK (Homo sapiens) (P41240 2-450 limits assumed): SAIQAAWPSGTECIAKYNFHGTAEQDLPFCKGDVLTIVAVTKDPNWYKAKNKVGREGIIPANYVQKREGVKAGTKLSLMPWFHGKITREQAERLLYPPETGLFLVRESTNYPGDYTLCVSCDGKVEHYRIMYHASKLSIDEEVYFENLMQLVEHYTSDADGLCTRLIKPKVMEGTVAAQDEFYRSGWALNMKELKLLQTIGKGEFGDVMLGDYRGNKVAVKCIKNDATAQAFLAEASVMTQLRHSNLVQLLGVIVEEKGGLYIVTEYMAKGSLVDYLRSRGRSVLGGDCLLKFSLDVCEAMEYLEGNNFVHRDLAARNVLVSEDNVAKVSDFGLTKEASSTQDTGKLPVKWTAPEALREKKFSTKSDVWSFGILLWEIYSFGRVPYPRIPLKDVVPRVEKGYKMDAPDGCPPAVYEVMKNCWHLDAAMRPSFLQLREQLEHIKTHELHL

Compound	inhibition [1] [%]	inhibition [2] [%]	inhibition [3] [%]	inhibition [4] [%]	inhibition [5] [%]	inhibition [6] [%]	inhibition [7] [%]	inhibition [8] [%]	inhibition [9] [%]	inhibition [10] [%]	inhibition [11] [%]	inhibition [12] [%]	inhibition [13] [%]	inhibition [14] [%]	inhibition [15] [%]	inhibition [16] [%]	inhibition [17] [%]	inhibition [18] [%]	inhibition [19] [%]	inhibition [20] [%]
NS(=O)(=O)c1cccc(-c2ccc3c(NC(=O)C4CC4)n[nH]c3c2)c1	25.3	2.68	27	-0.29	20.5	-1.84	-1.06	-1.16	1.08	1.32	2.37	-0.75	0.74	-2.14	0.66	-2.66	0.49	-0.13	-1.52	-7.29
CCn1c(-c2nonc2N)nc2c(C#CC(C)(C)O)nc(CN3CCCC3)cc21	0.96	0.59	-0.16	0.66	3.27	-0.84	0.01	2.08	5.65	1.88	1.53	-0.49	0.66	2.82	-1.55	-2.67	-1.74	-1.44	-1.15	-0.07
CS(=O)(=O)CCNCc1nc(-c2ccc3ncnc(Nc4ccc(F)c(Cl)c4)c3c2)cs1	6.43	1.82	18.3	3.89	18.2	0.89	3.6	4.58	9.66	0.38	0.38	1.92	7.95	0.99	7.67	1.05	5.15	0.64	4.51	2.86
NC(=O)c1cccc(Nc2nccc(Nc3cccc4[nH]ncc34)n2)c1	25.4	84.1	98.5	70.2	84.9	-0.3	15.4	69.1	88.6	4.05	7.82	9.56	66.3	21.6	73.8	68.6	99.7	3.23	19.9	-2.2
COc1cc2c(cc1Nc1nc(N3CCc4ccccc43)c3cc[nH]c3n1)N(C(=O)CN(C)C)CC2	-1.44	1.21	3.71	2.76	7.27	90	85.3	2.02	5.11	3.85	21.4	0.59	4.28	-0.34	4.16	1.24	0.03	1.01	2.65	3.07
CCCN1CCC(Oc2cc(Nc3nc(Nc4cccc(F)c4C(N)=O)c4cc[nH]c4n3)c(OC)cc2Cl)CC1	1.37	1.12	3.82	4.76	10.1	55.7	78.2	4.89	12.3	5.22	6.29	0.32	4.43	-3.07	0.44	2.81	14.8	0.06	0.8	-0.02
Cc1nn(C)c2cc(N(C)c3ccnc(Nc4cccc(S(N)(=O)=O)c4)n3)ccc12	68.1	45.3	84.5	28.3	74.9	3.45	19.2	30.2	74.4	-2.86	-1.13	5.53	46.8	8.2	35.1	10.8	52	-0.96	6.74	5.24
CCN1CCC(CC(=O)Nc2n[nH]c3nc(-c4cccs4)c(Br)cc23)CC1	22.7	-0.82	5.45	2.56	7.83	-2.08	-1.3	-0.08	2.5	1.67	2.24	-1.4	0.14	-3.73	-1.1	-3.07	0.94	-1.38	0.05	–
NS(=O)(=O)c1ccc(N/N=C2\C(=O)Nc3ccc(C(=O)NCCc4c[nH]cn4)cc32)cc1	11.6	3.56	12.1	5.35	15.3	3.67	12.9	4.29	9.57	-2.52	9.57	4.25	17.2	-1.78	6.53	7.16	5.31	1.88	1.29	8.17
c1cnn2ncc(-c3ccnc(Nc4ccc5c(c4)OCCO5)n3)c2c1	35.9	9.16	36	7.67	38.7	3.96	31.7	7.27	43.9	-2.3	10.1	3.13	9.58	1.58	14.5	6.27	13.7	1.69	3.99	4.46
Cc1ccc(NC(=O)c2ccnc(N3CCCC3)c2)cc1-c1ccc(C(=O)NCC2CC2)cc1	2.61	2.64	3.85	-0.85	4.81	0.36	5.33	-0.85	7.46	-7.11	1.21	-1.39	-0.22	2.83	4.79	4.19	3.04	-3.6	-2.42	2.53
O=C1NC(=O)C(N2CCc3ccccc32)=C1c1ccc(Cl)cc1	1.87	6.01	5.27	4.41	7.9	3.63	4.31	4.83	8.28	-4.63	-2.89	2.66	4.59	-0.48	5.82	4.84	4.71	0.29	0.58	3.38
Cc1cc(O)cc(C)c1/C=C/c1cncc(-c2nn[nH]n2)c1	8.36	31.5	86.1	12.4	71.1	-0.37	4.03	19.9	68.6	-8.81	-3.63	0.83	48.1	11.2	66.3	29.6	86.3	-0.39	7.14	8.08
